For 38 compounds, growth results are on record in PubChem BioAssay (NCI).

The structures appear in SMILES notation. About 83,000 compounds went through this panel and 20% of them were active in at least one assay; those are over-represented in the sample as a whole.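 Cells were grown in 96-well plates and exposed to the test compound at a single concentration for 48 hours; results are reported as percent growth, with values below 10 considered active.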 Unmarked numbers belong to inactive results. Activity calls are given as the source filed them.

The experiment deals with OVCAR-5 ovarian. The experiment in a line: NCI-60 one-dose screen, 48 h (100 = growth as untreated, 0 = no growth, -100 = all killed). The conditions noted are these: 10 µM unless noted.
Take `COc1c(F)ccc(C(=O)Nc2ccc3nc(NC(=O)C4CCCN(S(=O)(=O)C5CC5)C4)sc3c2)c1F` (stereo not drawn): the growth was 77.4%. The same measure for `CCOC(=O)C1=C(N)N(c2ccccc2)C2=C(C(=O)CC(C)(C)C2)C1c1ccc(N2CCOCC2)cc1` (stereo not drawn): 101%; for `OCC1(CCCc2ccccc2)CCCN(c2nccc3ccccc23)C1` (stereo not drawn): 62.4%. The same measure for `COc1ccc(/C=N/NC(=O)Cn2nc(Cc3ccc(OC)cc3)c3onc(C)c3c2=O)cc1`: 52.2%; for `O=[N+]([O-])c1ccc(/C=C/c2nc3ccccc3n3c(=S)[nH]nc23)cc1`: 89.1%. The same measure for `COC(=O)/C=C/c1cccc2c1C(=O)NC(C)(c1cc3ccccc3oc1=O)N2` (stereo not drawn): 77.6%; for `CCN(CC)c1ccc(/C=N/Nc2nc(-c3ccc(Br)cc3)cs2)c(O)c1`: 91.5%. Regarding `O=C(c1ccccc1)C(c1c[nH]c2ccccc12)c1c[nH]c2ccccc12`, the growth was 76.6%. The same measure for `CC1(C)CC[C@]2(C(=O)Nc3ccc(Br)cc3)CC[C@]3(C)C(=CCC4[C@@]5(C)C[C@@H](O)[C@H](O)[C@@](C)(CO)C5CC[C@]43C)C2C1` (stereo partly drawn): -21.8% (active); for `CC(/C=C1\SC(=S)N(CCCC(=O)NC(CC(C)C)C(=O)O)C1=O)=C\c1ccccc1` (stereo not drawn): 111%; for `Cn1cc(-c2cc(N)n3nc(-c4cn(C)c5ccccc45)cc3n2)c2cc(Br)ccc21`: 5.47% (active). The same measure for `Cc1ccc(NCC(=O)Cn2cc(COc3ccc(C=Nc4cnc5ccccc5c4)cc3)nn2)cc1`: 107%.

Turning to `Cc1ccc([C@H]2C(C(=O)c3ccc(Cl)cc3)C3(N[C@@H]2c2ccccc2)C(=O)Nc2ccc(Cl)cc23)cc1` (stereo partly drawn), the growth is 67.5%.

On to `Cc1cc2nc3c4ccccc4n(CCNCCN(C)C)c3nc2cc1C`, for which the growth was 39.5%. With `Cc1ccccc1[C@H]1C(C(=O)c2ccc(Cl)cc2)C2(N[C@@H]1c1ccccc1)C(=O)Nc1ccc(Br)cc12` (stereo partly drawn), the growth was 5.07% (active). On to `CC(C)c1sc(NC(=O)c2cc(NC(=O)c3cc(NC(=O)c4cscn4)cn3C)cn2C)nc1C(=O)NCCCN(C)C`, for which the growth is 10.5%. The same measure for `CC(=O)OC[C@@]1(C)C2CC[C@]3(C)C(CC=C4C5CC(C)(C)CC[C@]5(C(=O)Nc5ccc(C)cc5)CC[C@]43C)[C@@]2(C)C[C@@H](OC(C)=O)[C@@H]1OC(C)=O` (stereo partly drawn): 95.2%; for `O=C1CC(Sc2n[nH]c(-c3ccncc3)n2)C(=O)N1c1ccc(Br)cc1` (stereo not drawn): 105%. For `COc1cc2c3c(n(CCCN4CCC[C@@H]4CO)c(=O)c2cc1OC)-c1cc2c(cc1C3=O)OCO2`, the growth is -98.7% (active).

As to `C=C1CCC2C3(C)COC(c4ccc(F)cc4)OC3CCC2(C)C1C/C=C1/C(=O)OCC1O` (stereo not drawn), the growth is -6.07% (active). The same measure for `Cc1sc(C(NC(=O)OCCn2c([N+](=O)[O-])cnc2C)C(F)(F)Cl)nc1-c1ccc(OC(F)(F)F)cc1` (stereo not drawn): -96% (active); for `CC1[C@H]2[C@H](C[C@H]3[C@@H]4CC=C5c6sc(Nc7ccccc7F)nc6CC[C@]5(C)[C@H]4CC[C@@]32C)O[C@]12CC[C@@H](C)CO2` (stereo partly drawn): -67.1% (active); for `O=C(c1ccccc1)c1ccc2nc(-c3cccc(Cl)c3)[nH]c2c1`: 107%. As to `OCNc1ccc(-n2cnc3cc(-c4ccc(O)cc4)ccc32)cc1C(F)(F)F`, the growth is 34.4%. On to `CCOC(=O)C(N=Nc1ccc(S(=O)(=O)N=C(N)N)cc1)C(C)=O` (stereo not drawn), for which the growth was 104%. For `CCOC(=O)/C=C/c1cccc2c1C(=O)NC(C)(c1cc3cc(Cl)ccc3oc1=O)N2` (stereo not drawn), the growth is 50.4%. The same measure for `C#CCOc1cc(N(CC)CC)ccc1C(C(=O)NC(C)(C)C)N(C(=O)C1CCc2cc(F)ccc2O1)c1ccc(Br)cc1` (stereo not drawn): 87.1%; for `CCCCCCCCc1ccc(C(=O)Nc2ccc(C)cc2C(=O)O)cc1C`: 115%; for `C#CCOc1cc(N(CC)CC)ccc1C(C(=O)NC(C)(C)C)N(C(=O)C1CCc2cc(F)ccc2O1)c1ccc(F)c(Cl)c1` (stereo not drawn): 82.7%.

As to `CCOC(=O)C1=C(N)N(c2ccccc2)C2=C(C(=O)CC(C)(C)C2)C1c1ccc([N+](=O)[O-])cc1` (stereo not drawn), the growth was 101%. The same measure for `C=C1CC[C@@H]2[C@]3(C)COC(c4ccccc4)O[C@@H]3CC[C@@]2(C)[C@@H]1C/C=C1/C(=O)OCC1OC(C)=O` (stereo partly drawn): -78.5% (active); for `C#C[C@]1(O)CC[C@H]2[C@@H]3CC=C4c5sc(-c6ccc([N+](=O)[O-])cc6)nc5CC[C@]4(C)[C@H]3CC[C@@]21C`: 12.5%. As for `CN1CCN(/C(=N\c2sc(-c3ccccc3)nc2-c2ccccc2)c2ccccc2)CC1`, the growth was 70%. As for `N=C1N=C(SCc2nc3ccccc3[nH]2)NC(=O)/C1=C/c1ccc(Cl)cc1`, the growth was 113%.

For `C/C(=N\N=C1/C(=O)Nc2ccc(Cl)cc21)c1ccc2c(c1)Nc1ccccc1S2`, the growth was 15.8%.

Turning to `Cc1cccc(NC(=O)CN2CCN(c3ncnc4c3cnn4-c3ccccc3)CC2)c1`, the growth is 94.7%.

`CN(C)CCOc1ccc(C(=O)C2[C@H](c3ccc(Cl)cc3)[C@@H](c3ccccc3)NC23C(=O)Nc2ccccc23)cc1` (stereo partly drawn): the growth is 85.8%. Consider `COc1ccc2[nH]cc(-c3nnc(N)nc3-c3cn(C)c4ncc(Br)cc34)c2c1`, for which the growth is 84.8%.
